Measured values: PubChem BioAssay (NCI)
This is part of a sample that, as a whole, favours compounds with a hit. Of some 83,000 tested, about 20% had one in any assay.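 Each cell line was grown in a 96-well plate and treated with one concentration of compound for 48 hours. Values below 10 were considered active.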 Unmarked numbers belong to inactive results. Activity calls are given as the source filed them.

system: HCT-15 colon; test: NCI-60 one-dose screen, 48 h (100 = growth as untreated, 0 = no growth, -100 = all killed); details: 10 µM unless noted

Question: Cc1cc(C)c(S(=O)(=O)Oc2ccccc2[N+](=O)[O-])c(C)c1 was tested. Which growth did it give?
Answer: 15.8%

Question: How did the growth turn out when CCCOc1ccc(/C=N/Nc2cc(C)nc3ccc(Br)cc23)cc1 was run?
Answer: -20.9% (active)

Question: Which growth does the source give for COc1ccc2nc(-c3ccc(-c4noc(-c5cc(OC)c(OC)c(OC)c5)n4)cc3)[nH]c2c1 here?
Answer: 30.2%

Question: For CCCCCN1C=C/C(=C\C(=O)N(C)c2ccc(Oc3ccccc3)cc2)c2ccccc21, which growth is on record?
Answer: 98.4%

Question: How did the growth turn out when COc1cc2oc(-c3cccc(C(=O)Nc4ccccc4)c3)cc(=O)c2c(O)c1OC was run?
Answer: 92.8%

Question: c1ccc2c(-c3nccs3)c[nH]c2c1 was tested. Which growth did it give?
Answer: 94.3%

Question: With O=C(O)c1ccc(NCc2cn(-c3ccc(C(F)(F)F)cc3)nc2-c2ccc(C(=O)O)cc2)cc1 as the compound, how does the growth read?
Answer: 101%

Question: NS(=O)(=O)c1ccc(CCN2C(=O)C=CC2=O)cc1 was tested. Which growth did it give?
Answer: 99.3%

Question: With C/C(=N\Nc1cc(C)nc2ccc(Br)cc12)c1ccc([N+](=O)[O-])cc1 as the compound, how does the growth read?
Answer: 21.7%

Question: For CCCCCCNC(=O)Oc1ccc(/C(=C(\C)c2ccccc2)c2ccc(OCCN3CCCCC3)cc2)cc1, which growth is on record?
Answer: 8.13% (active)

Question: Which growth does the source give for CCCNC(=O)Oc1ccc(/C(=C(\C)c2ccccc2)c2ccc(OCCCN(C)C)cc2)cc1 here?
Answer: 38.7%

Question: For O=C1c2ccccc2C(=O)c2c([N+](=O)[O-])ccc(Cl)c21, which growth is on record?
Answer: 75.9%

Question: Which growth does the source give for O=C1Nc2cc(Cl)ccc2/C1=C\c1c(-c2ccc(F)cc2)nc2ccccn12 here?
Answer: 12.5%

Question: Which growth does the source give for CSc1nc2sc3cccc(Cl)c3n2c(=N)c1C#N here?
Answer: 111%

Question: With Cc1cccc(C)c1N=c1oc2ccc(Cl)cc2nc1-c1ccccc1O as the compound, how does the growth read?
Answer: 89.4%

Question: For C=C(C)[C@@H]1CC[C@]2(C(=O)N3CCN(C)CC3)CC[C@]3(C)[C@H](CC[C@@H]4[C@@]5(C)CC[C@H](OCCC#N)C(C)(C)[C@@H]5CC[C@]43C)[C@@H]12, which growth is on record?
Answer: 90.6%

Question: With Cc1cc2nc3c4ccc(Br)cc4n(CCN(C)C)c3nc2cc1C as the compound, how does the growth read?
Answer: 1.66% (active)

Question: O=C(/C=C/c1ccc(Cl)cc1)c1ccc(NC(=O)N2CCN(c3cc4c(cc3F)c(=O)c(C(=O)O)cn4C3CC3)CC2)cc1 was tested. Which growth did it give?
Answer: 96.4%

Question: CN(C)CCC(=O)c1ccc([N+](=O)[O-])cc1 was tested. Which growth did it give?
Answer: 103%

Question: COc1ccc(-c2nc([C@@H](C)Sc3nc(N)cc(N)n3)c(C)s2)cc1OCCN1CCOCC1 was tested. Which growth did it give?
Answer: 103%

Question: With CCN1CCN(CCNc2nccc(-c3c(-c4cccc(OC)c4)nc4occn34)n2)S1(=O)=O as the compound, how does the growth read?
Answer: 102%

Question: NS(=O)(=O)c1ccc(CCN2C(=O)c3cc(Cl)c(Cl)cc3C2=O)cc1 was tested. Which growth did it give?
Answer: 103%

Question: Which growth does the source give for COc1ccc(-c2cnc3c(-c4cccc5cnccc45)cnn3c2)cc1 here?
Answer: 64.5%

Question: N#C/C(=C\c1ccc(Cl)cc1)n1nnc2cc(F)c(F)cc21 was tested. Which growth did it give?
Answer: 2% (active)

Question: With C=C1C(=O)O[C@H]2[C@H]1CC/C(CNC(=O)/C=C/c1ccccc1)=C\CC[C@@]1(C)O[C@@H]21 as the compound, how does the growth read?
Answer: -72.7% (active)

Question: COc1ccc(-c2nc(S(=O)(=O)c3ccccc3)c(S(=O)CC(=O)N3CCC(C)CC3)o2)cc1 (stereo unspecified) was tested. Which growth did it give?
Answer: -48.5% (active)

Question: For COC(=O)/C=C1\S/C(=N\NC(=O)c2cc3ccc2/C=C\c2ccc(cc2)/C=C\3)N(c2ccccc2)C1=O, which growth is on record?
Answer: 0.337% (active)

Question: Which growth does the source give for O=C(c1nc2ccccc2[nH]1)C1C(c2ccc(Br)cc2)C2CC3CCCC[C@H]3N2[C@@]12C(=O)Nc1cc(Cl)ccc12 (stereo partly specified) here?
Answer: 23.7%

Question: Which growth does the source give for Oc1cccc(CCc2ccc(Oc3cc(CCc4cccc(O)c4)cc(O)c3O)cc2)c1 here?
Answer: 39.1%

Question: For NC(=NCCCOc1ccc(F)cc1)Nc1ccc(I)cc1, which growth is on record?
Answer: 75.3%

Question: For CN(CCN(C)c1ccc(C(=N)N)cc1)c1ccc(C(=N)N)cc1, which growth is on record?
Answer: 102%

Question: Which growth does the source give for COc1cc(C(=O)Nc2cc3c(cc2Oc2cc(C)cc(C)c2)C(=O)N(C)[C@@H](CC(=O)N(C)O)C(=O)N3)c(Br)c(OC)c1OC here?
Answer: -16.2% (active)

Question: Which growth does the source give for CCNC(=O)Oc1ccc(/C(=C(\C)c2ccccc2)c2ccc(OCCN3CCCCC3)cc2)cc1 here?
Answer: 17%

Question: Which growth does the source give for COc1cc(NC(C)CCCNC(=O)CCC(=O)NCCCNCCCCCCCCCCNCCCNC(=O)CCC(=O)NCCCC(C)Nc2cc(OC)cc3cccnc23)c2ncccc2c1 (stereo unspecified) here?
Answer: 99.1% [8 µM]

Question: How did the growth turn out when O=C(N/N=C/c1ccc(Oc2ccccc2)cc1)c1cnn2c1NC(c1ccccc1)C2 (stereo unspecified) was run?
Answer: 33.9%

Question: Which growth does the source give for Cc1c(C(=O)NCCC(=O)NO)sc2ncnc(Nc3ccc(F)c(Cl)c3)c12 here?
Answer: 102%

Question: Which growth does the source give for COc1cc2nc(-c3ccc(C(F)(F)F)cc3)cc(OCCCN3CCOCC3)c2cc1OC here?
Answer: 7.76% (active)

Question: How did the growth turn out when C=CCN1C(=O)/C(=C/C(=O)OC)S/C1=N\NC(=O)c1cc2ccc1/C=C\c1ccc(cc1)/C=C\2 was run?
Answer: 66.9%

system: HT29 colon; test: as above; details: 10 µM unless noted

Question: With Cc1cc(C)c(S(=O)(=O)Oc2ccccc2[N+](=O)[O-])c(C)c1 as the compound, how does the growth read?
Answer: 3.94% (active)

Question: How did the growth turn out when CCCOc1ccc(/C=N/Nc2cc(C)nc3ccc(Br)cc23)cc1 was run?
Answer: 26.5%

Question: How did the growth turn out when COc1ccc2nc(-c3ccc(-c4noc(-c5cc(OC)c(OC)c(OC)c5)n4)cc3)[nH]c2c1 was run?
Answer: 20.2%

Question: CCCCCN1C=C/C(=C\C(=O)N(C)c2ccc(Oc3ccccc3)cc2)c2ccccc21 was tested. Which growth did it give?
Answer: 53.6%

Question: How did the growth turn out when COc1cc2oc(-c3cccc(C(=O)Nc4ccccc4)c3)cc(=O)c2c(O)c1OC was run?
Answer: 54.2%

Question: With c1ccc2c(-c3nccs3)c[nH]c2c1 as the compound, how does the growth read?
Answer: 98.9%

Question: Which growth does the source give for O=C(O)c1ccc(NCc2cn(-c3ccc(C(F)(F)F)cc3)nc2-c2ccc(C(=O)O)cc2)cc1 here?
Answer: 108%

Question: With NS(=O)(=O)c1ccc(CCN2C(=O)C=CC2=O)cc1 as the compound, how does the growth read?
Answer: 97.2%

Question: How did the growth turn out when C/C(=N\Nc1cc(C)nc2ccc(Br)cc12)c1ccc([N+](=O)[O-])cc1 was run?
Answer: 37.3%

Question: How did the growth turn out when CCCCCCNC(=O)Oc1ccc(/C(=C(\C)c2ccccc2)c2ccc(OCCN3CCCCC3)cc2)cc1 was run?
Answer: -6.46% (active)

Question: Which growth does the source give for CCCNC(=O)Oc1ccc(/C(=C(\C)c2ccccc2)c2ccc(OCCCN(C)C)cc2)cc1 here?
Answer: 5.5% (active)

Question: How did the growth turn out when O=C1c2ccccc2C(=O)c2c([N+](=O)[O-])ccc(Cl)c21 was run?
Answer: 39.4%

Question: Which growth does the source give for O=C1Nc2cc(Cl)ccc2/C1=C\c1c(-c2ccc(F)cc2)nc2ccccn12 here?
Answer: 4.36% (active)

Question: CSc1nc2sc3cccc(Cl)c3n2c(=N)c1C#N was tested. Which growth did it give?
Answer: 113%

Question: Which growth does the source give for Cc1cccc(C)c1N=c1oc2ccc(Cl)cc2nc1-c1ccccc1O here?
Answer: 80.5%

Question: C=C(C)[C@@H]1CC[C@]2(C(=O)N3CCN(C)CC3)CC[C@]3(C)[C@H](CC[C@@H]4[C@@]5(C)CC[C@H](OCCC#N)C(C)(C)[C@@H]5CC[C@]43C)[C@@H]12 was tested. Which growth did it give?
Answer: 27.6%

Question: For Cc1cc2nc3c4ccc(Br)cc4n(CCN(C)C)c3nc2cc1C, which growth is on record?
Answer: 5.01% (active)

Question: Which growth does the source give for O=C(/C=C/c1ccc(Cl)cc1)c1ccc(NC(=O)N2CCN(c3cc4c(cc3F)c(=O)c(C(=O)O)cn4C3CC3)CC2)cc1 here?
Answer: 89.3%

Question: CN(C)CCC(=O)c1ccc([N+](=O)[O-])cc1 was tested. Which growth did it give?
Answer: 96.7%

Question: For COc1ccc(-c2nc([C@@H](C)Sc3nc(N)cc(N)n3)c(C)s2)cc1OCCN1CCOCC1, which growth is on record?
Answer: 97.4%

Question: Which growth does the source give for CCN1CCN(CCNc2nccc(-c3c(-c4cccc(OC)c4)nc4occn34)n2)S1(=O)=O here?
Answer: 50.3%

Question: NS(=O)(=O)c1ccc(CCN2C(=O)c3cc(Cl)c(Cl)cc3C2=O)cc1 was tested. Which growth did it give?
Answer: 89.3%

Question: How did the growth turn out when COc1ccc(-c2cnc3c(-c4cccc5cnccc45)cnn3c2)cc1 was run?
Answer: 41.3%

Question: With N#C/C(=C\c1ccc(Cl)cc1)n1nnc2cc(F)c(F)cc21 as the compound, how does the growth read?
Answer: 9.95% (active)

Question: How did the growth turn out when C=C1C(=O)O[C@H]2[C@H]1CC/C(CNC(=O)/C=C/c1ccccc1)=C\CC[C@@]1(C)O[C@@H]21 was run?
Answer: -22.8% (active)

Question: For COc1ccc(-c2nc(S(=O)(=O)c3ccccc3)c(S(=O)CC(=O)N3CCC(C)CC3)o2)cc1 (stereo unspecified), which growth is on record?
Answer: 11%

Question: With COC(=O)/C=C1\S/C(=N\NC(=O)c2cc3ccc2/C=C\c2ccc(cc2)/C=C\3)N(c2ccccc2)C1=O as the compound, how does the growth read?
Answer: -13.1% (active)

Question: O=C(c1nc2ccccc2[nH]1)C1C(c2ccc(Br)cc2)C2CC3CCCC[C@H]3N2[C@@]12C(=O)Nc1cc(Cl)ccc12 (stereo partly specified) was tested. Which growth did it give?
Answer: 27.9%

Question: Which growth does the source give for Oc1cccc(CCc2ccc(Oc3cc(CCc4cccc(O)c4)cc(O)c3O)cc2)c1 here?
Answer: 99.2%

Question: With NC(=NCCCOc1ccc(F)cc1)Nc1ccc(I)cc1 as the compound, how does the growth read?
Answer: 38.2%

Question: For CN(CCN(C)c1ccc(C(=N)N)cc1)c1ccc(C(=N)N)cc1, which growth is on record?
Answer: 108%

Question: How did the growth turn out when COc1cc(C(=O)Nc2cc3c(cc2Oc2cc(C)cc(C)c2)C(=O)N(C)[C@@H](CC(=O)N(C)O)C(=O)N3)c(Br)c(OC)c1OC was run?
Answer: -14.5% (active)

Question: For CCNC(=O)Oc1ccc(/C(=C(\C)c2ccccc2)c2ccc(OCCN3CCCCC3)cc2)cc1, which growth is on record?
Answer: -13.8% (active)

Question: COc1cc(NC(C)CCCNC(=O)CCC(=O)NCCCNCCCCCCCCCCNCCCNC(=O)CCC(=O)NCCCC(C)Nc2cc(OC)cc3cccnc23)c2ncccc2c1 (stereo unspecified) was tested. Which growth did it give?
Answer: 73.6% [8 µM]

Question: O=C(N/N=C/c1ccc(Oc2ccccc2)cc1)c1cnn2c1NC(c1ccccc1)C2 (stereo unspecified) was tested. Which growth did it give?
Answer: 65.8%

Question: How did the growth turn out when Cc1c(C(=O)NCCC(=O)NO)sc2ncnc(Nc3ccc(F)c(Cl)c3)c12 was run?
Answer: 104%

Question: How did the growth turn out when COc1cc2nc(-c3ccc(C(F)(F)F)cc3)cc(OCCCN3CCOCC3)c2cc1OC was run?
Answer: 17.4%

Question: C=CCN1C(=O)/C(=C/C(=O)OC)S/C1=N\NC(=O)c1cc2ccc1/C=C\c1ccc(cc1)/C=C\2 was tested. Which growth did it give?
Answer: 46%
